Activity calls are given as the source filed them. Calls follow the shape of the dose curve; as a rule, active = well fitted curve in the direction sought with a large enough effect in the repeat runs; inconclusive = weak or mixed curves; inactive = flat fitted curve, though single readings scatter.
Assay: qHTS assay to test for compound auto fluorescence at 460 nm (blue) in HEK293 cell free culture (AID 720681)
Settings: cell-free medium, autofluorescence 405/460 nm (blue); series mostly up to 91.3 µM; fluorescence, % of fluorescent control: at the top concentration
From the text: U.S. Tox21 Program National Center for Advancing Translational Sciences [NCATS] NIH Chemical Genomics Center [NCGC] U.S. Environmental Protection Agency [EPA] National Institutes of Environmental Health Sciences [NIEHS] National Toxicology Program [NTP] U.S. Food and Drug Administration [FDA] Tox21 Assay Overview: Compound auto fluorescence often interferes with screening of the compound library against various biological targets and signaling pathways. Some of these compounds may have fluorophoric properties. Such properties may interfere with the assay outputs resulting in false positives and/or negatives. To decrease such complications and ensure the compound activities are relevant in terms of biological response, the Tox21 10K compound library was screened for auto fluorescence. From the fluorophores used as reporter signals in our screening assays, the auto fluorescence equivalencies of compounds against three fluorophores have been evaluated: Triamterene, Fluorescein and Rose Bengal sodium for blue, green and red fluorescence, respectively. The fluorescence intensities were measured using Excitation/Emission wavelengths at 405/460nm, 485/535nm and 540/590nm for blue, green and red labels, respectively. This assay includes the blue fluorescence data.
Tox21 Assay Protocol Summary: 5 uL of culture medium (DMEM containing 10% FBS) per well was dispensed into black wall/clear bottom 1536-well plates using a Multidrop Combi Dispenser (ThermoFisher Scientific, Waltham, MA). After 23 nL compound or DMSO vehicle was transferred into assay plate by a pintool work station (Kalypsys, San Diego, CA), fluorescence intensities in the assay plates were measured by an Envision (PerkinElmer, Shelton, CT) plate reader using three labels for measuring blue, green and red fluorescence at […] 460, 535 and 590nm respectively.
% is scaled to controls: 0 for no effect and ±100 for the full control effect.

Compound	fluorescence, % of fluorescent control	outcome
CCCCOP(=O)(O)OCCCC	0.0056% (inactive)	
COc1cc2c(cc1OC)[C@@]13CCN4CC5=CCO[C@H]6CC(=O)N2[C@H]1[C@H]6[C@H]5C[C@H]43		inactive
CCC(=O)c1ccccc1	-0.074% (inactive)	
O=C(O)C(Br)CBr (stereo not given)	-0.0873% [at 95.7 µM] (inactive)	
Cc1ncc(CNC(=O)N(CCCl)N=O)c(N)n1	0.0257% [at 46 µM] (inactive)	
CC(C)NCC(O)c1ccc(N)c(C#N)c1 (stereo not given)	0.19% [at 46 µM] (inactive)	
CC(N)=S	0.0088% (inactive)	
CC(Oc1ccc(Oc2ncc(C(F)(F)F)cc2Cl)cc1)C(=O)O (stereo not given)	-0.0103% (inactive)	
CCOP(=S)(OCC)SCSP(=S)(OCC)OCC	0.0322% (inactive)	
CCC/C(=N\OCC)C1=C(O)CC(CC(C)SCC)CC1=O (stereo not given)	0.0034% (inactive)	
COc1cc(C[C@@H](C)N)c(OC)cc1C	-0.111% [at 95.7 µM] (inactive)	
CCc1cc2c(s1)-n1c(C)nnc1CN=C2c1ccccc1Cl	0.0115% [at 46 µM] (inactive)	
OCCSCSCCO	0.0166% (inactive)	
NC(=O)c1cc([N+](=O)[O-])cc([N+](=O)[O-])c1	-0.046% [at 46 µM] (inactive)	
BrCCCCCCBr	0.0313% (inactive)	
CC1(C)CON(Cc2ccccc2Cl)C1=O	-0.0456% (inactive)	
O=C(Nc1ccccc1)N(Cc1ccc(Cl)cc1)C1CCCC1	0.0042% (inactive)	
O=C1CN=C(c2ccccc2)c2cc([N+](=O)[O-])ccc2N1	2.85% [at 46 µM] (inactive)	
COP(=S)(OC)Oc1ccc(S(N)(=O)=O)cc1	0.0695% [at 46 µM] (inactive)	
CCN(Cc1ccc(Cl)nc1)/C(=C/[N+](=O)[O-])NC	-0.0171% [at 46 µM] (inactive)	

Compound	fluorescence, % of fluorescent control	outcome
COP(N)(=S)Oc1ccccc1C(=O)OC(C)C (stereo not given)	0.0569% (inactive)	
CC(CC(C#N)(c1ccccc1)c1ccccc1)N(C)C (stereo not given)	-0.0035% (inactive)	
CCCCCCBr	0.112% [at 95.7 µM] (inactive)	
CCNc1nc(NC(C)C)nc(OC)n1	-0.108% (inactive)	
O=S(=O)(O)C(F)(F)C(F)(F)C(F)(F)C(F)(F)C(F)(F)C(F)(F)F	0.0703% (inactive)	
COC(=O)c1ccccc1S(=O)(=O)NC(=O)Nc1nc(C)cc(C)n1	0.0084% (inactive)	
CCCSC(=O)N(CCC)CCC	0.206% (inactive)	
Oc1c(Cl)cccc1Cl	-0.0195% (inactive)	
CC(C1CC1)C(O)(Cn1cncn1)c1ccc(Cl)cc1 (stereo not given)	0.167% (inactive)	
O=NN1CCCCC1	-0.2% (inactive)	
ClC(Br)Br	0.0607% (inactive)	
O=NN1CCN(N=O)CC1	-0.0046% (inactive)	
C[N+](C)=CCl	-0.16% (inactive)	
O=[N+]([O-])c1cccc2c([N+](=O)[O-])cccc12	-0.186% (inactive)	
OC(c1ccccc1)(c1ccccc1)C1CCNCC1	0.0014% [at 18.6 µM] (inactive)	
CCCCc1c(C)nc(NCC)[nH]c1=O	0.0782% (inactive)	
CN1CCC(O)(c2ccc(F)cc2)C(C(=O)c2ccc(F)cc2)C1 (stereo not given)	0.109% [at 46 µM] (inactive)	
CC1CCC(=O)O1 (stereo not given)	-0.0791% (inactive)	
C[C@@H]1CN(C2CCC(C#N)(c3ccc(F)cc3)CC2)CC[C@]1(C(=O)O)c1ccccc1 (stereo not given in full)	-0.0038% [at 18.6 µM] (inactive)	
CCOC(=O)CP(=O)(OCC)OCC	0.171% (inactive)	

From PubChem BioAssay (Tox21)
